Test results reported in the supplement of paper PMC11732987, “Enantioselective OTUD7B fragment discovery through chemoproteomics screening and high-throughput optimisation” (Communications Chemistry, 2025).

Key:
Assay in all cases: log2 ratio of Biotin-Ahx-Ub-VS probe labelling (fragment/DMSO); higher = less target engagement (more negative = stronger competition), active = hit call of the paper (q ≤ 0.05, log2 ratio ≤ -1)
Conditions in all cases: compound concentration: 200 uM; treatment time: 3 h
OTUD6B = target: T1, OTUD6B (UniProt Q8N6M0)
T1 sequence (whole entry): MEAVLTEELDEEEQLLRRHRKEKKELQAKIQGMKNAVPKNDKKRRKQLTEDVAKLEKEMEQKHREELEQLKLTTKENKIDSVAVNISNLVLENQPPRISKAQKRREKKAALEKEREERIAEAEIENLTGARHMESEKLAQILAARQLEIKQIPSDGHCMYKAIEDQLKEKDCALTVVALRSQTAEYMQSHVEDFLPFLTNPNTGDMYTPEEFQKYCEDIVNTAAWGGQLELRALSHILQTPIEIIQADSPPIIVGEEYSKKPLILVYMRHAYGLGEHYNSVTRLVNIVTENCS
Procedure, shortened: (§1)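 Triplicate samples of HEK293T lysate, 495 µg each, received fragment at 200 µM or vehicle for 3 h, followed by Biotin-Ahx-Ub-VS (0.5 µM final) for 1 h. After NeutrAvidin enrichment of labelled DUBs and LysC/trypsin digestion, peptides were run by diaPASEF LC-MS/MS. The values are average log2 fragment/vehicle ratios from global-median-normalised Spectronaut label-free quantities, tested by unpaired t-test on proteins having ≥2 unique peptides.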

OTUD7B = target: T2, OTUD7B (UniProt Q6GQQ9)
T2 sequence (whole entry): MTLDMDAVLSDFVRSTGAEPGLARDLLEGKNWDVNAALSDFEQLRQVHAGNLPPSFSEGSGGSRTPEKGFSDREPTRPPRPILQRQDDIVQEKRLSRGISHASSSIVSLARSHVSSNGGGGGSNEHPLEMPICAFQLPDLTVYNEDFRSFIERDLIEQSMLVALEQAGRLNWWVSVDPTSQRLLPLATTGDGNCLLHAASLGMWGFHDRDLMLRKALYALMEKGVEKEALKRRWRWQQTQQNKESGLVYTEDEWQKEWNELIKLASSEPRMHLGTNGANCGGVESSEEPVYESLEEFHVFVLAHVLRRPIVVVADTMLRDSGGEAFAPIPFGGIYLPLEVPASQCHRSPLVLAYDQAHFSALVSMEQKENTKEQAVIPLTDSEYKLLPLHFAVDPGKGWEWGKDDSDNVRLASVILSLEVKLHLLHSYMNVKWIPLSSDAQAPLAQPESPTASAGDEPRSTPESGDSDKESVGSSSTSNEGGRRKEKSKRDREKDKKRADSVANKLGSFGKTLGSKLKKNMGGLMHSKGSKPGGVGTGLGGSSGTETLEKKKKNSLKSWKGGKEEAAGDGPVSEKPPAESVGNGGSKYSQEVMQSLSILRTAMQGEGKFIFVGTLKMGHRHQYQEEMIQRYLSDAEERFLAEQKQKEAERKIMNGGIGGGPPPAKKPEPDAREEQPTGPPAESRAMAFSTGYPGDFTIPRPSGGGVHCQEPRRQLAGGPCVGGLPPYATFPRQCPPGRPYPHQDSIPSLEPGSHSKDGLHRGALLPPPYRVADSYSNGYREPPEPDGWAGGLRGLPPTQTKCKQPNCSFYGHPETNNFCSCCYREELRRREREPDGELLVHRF
Procedure, shortened: as §1

PRPF8 = PRPF8 (UniProt Q6P2Q9)
Procedure, shortened: as §1

PSMD7 = target: T3, PSMD7 (UniProt P51665)
T3 sequence (whole entry): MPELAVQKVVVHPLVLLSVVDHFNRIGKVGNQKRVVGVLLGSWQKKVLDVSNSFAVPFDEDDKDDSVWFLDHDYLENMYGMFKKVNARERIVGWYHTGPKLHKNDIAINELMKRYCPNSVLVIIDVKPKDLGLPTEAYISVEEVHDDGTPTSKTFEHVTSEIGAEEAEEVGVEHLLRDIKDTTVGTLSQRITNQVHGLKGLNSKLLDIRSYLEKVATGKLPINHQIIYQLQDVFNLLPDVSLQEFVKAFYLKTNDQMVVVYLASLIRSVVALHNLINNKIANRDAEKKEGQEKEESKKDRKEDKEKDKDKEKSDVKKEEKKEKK
Procedure, shortened: as §1

UCHL1 = UCHL1 (UniProt P09936)
UCHL1, sequence (P09936 whole entry, looked up): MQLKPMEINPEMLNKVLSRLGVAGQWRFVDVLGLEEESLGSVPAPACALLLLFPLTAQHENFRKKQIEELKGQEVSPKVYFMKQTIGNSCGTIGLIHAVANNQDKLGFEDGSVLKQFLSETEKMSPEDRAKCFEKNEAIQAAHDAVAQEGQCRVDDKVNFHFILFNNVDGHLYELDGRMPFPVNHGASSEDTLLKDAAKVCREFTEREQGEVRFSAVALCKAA
Procedure, shortened: as §1

UCHL3 = target: T4, UCHL3 (UniProt P15374)
T4 sequence (whole entry): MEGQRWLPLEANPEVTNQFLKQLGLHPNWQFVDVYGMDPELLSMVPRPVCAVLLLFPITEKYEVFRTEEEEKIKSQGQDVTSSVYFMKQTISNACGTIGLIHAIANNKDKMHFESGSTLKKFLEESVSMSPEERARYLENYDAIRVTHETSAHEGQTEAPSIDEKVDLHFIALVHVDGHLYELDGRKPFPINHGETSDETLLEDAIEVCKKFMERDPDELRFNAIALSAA
Procedure, shortened: as §1

UCHL5 = target: T5, UCHL5 (UniProt Q9Y5K5)
T5 sequence (whole entry): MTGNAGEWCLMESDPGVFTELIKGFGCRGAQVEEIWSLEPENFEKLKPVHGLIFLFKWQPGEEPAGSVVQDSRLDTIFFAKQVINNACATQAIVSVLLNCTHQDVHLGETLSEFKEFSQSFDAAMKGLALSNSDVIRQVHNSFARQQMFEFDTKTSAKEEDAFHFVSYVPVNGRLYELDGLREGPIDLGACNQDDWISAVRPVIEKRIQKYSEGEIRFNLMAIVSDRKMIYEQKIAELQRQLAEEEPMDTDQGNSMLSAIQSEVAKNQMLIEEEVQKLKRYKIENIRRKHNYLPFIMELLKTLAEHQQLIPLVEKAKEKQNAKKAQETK
Procedure, shortened: as §1

USP10 = USP10 (UniProt Q14694)
USP10, sequence (Q14694 whole entry): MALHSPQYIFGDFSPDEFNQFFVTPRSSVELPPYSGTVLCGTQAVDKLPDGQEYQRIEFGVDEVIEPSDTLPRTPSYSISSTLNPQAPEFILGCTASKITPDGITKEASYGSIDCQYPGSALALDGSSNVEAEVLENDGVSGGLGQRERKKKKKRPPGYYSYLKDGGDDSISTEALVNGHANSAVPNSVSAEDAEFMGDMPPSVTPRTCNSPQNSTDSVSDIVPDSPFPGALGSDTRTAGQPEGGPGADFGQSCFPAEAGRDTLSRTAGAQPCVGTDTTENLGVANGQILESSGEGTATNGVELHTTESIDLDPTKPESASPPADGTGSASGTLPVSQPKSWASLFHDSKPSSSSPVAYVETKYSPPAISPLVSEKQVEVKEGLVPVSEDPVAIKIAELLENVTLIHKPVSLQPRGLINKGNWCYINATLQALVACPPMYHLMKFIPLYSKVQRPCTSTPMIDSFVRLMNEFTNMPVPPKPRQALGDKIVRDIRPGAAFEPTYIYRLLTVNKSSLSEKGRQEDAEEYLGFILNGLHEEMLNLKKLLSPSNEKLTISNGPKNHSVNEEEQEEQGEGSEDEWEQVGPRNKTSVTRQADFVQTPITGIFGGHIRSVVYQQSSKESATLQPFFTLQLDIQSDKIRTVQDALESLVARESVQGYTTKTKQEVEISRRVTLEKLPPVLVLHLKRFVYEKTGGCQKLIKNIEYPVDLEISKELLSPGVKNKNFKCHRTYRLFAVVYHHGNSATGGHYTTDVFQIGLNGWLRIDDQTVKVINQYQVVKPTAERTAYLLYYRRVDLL
Procedure, shortened: as §1

USP15 = target: T6, USP15 (UniProt Q9Y4E8)
T6 sequence (whole entry): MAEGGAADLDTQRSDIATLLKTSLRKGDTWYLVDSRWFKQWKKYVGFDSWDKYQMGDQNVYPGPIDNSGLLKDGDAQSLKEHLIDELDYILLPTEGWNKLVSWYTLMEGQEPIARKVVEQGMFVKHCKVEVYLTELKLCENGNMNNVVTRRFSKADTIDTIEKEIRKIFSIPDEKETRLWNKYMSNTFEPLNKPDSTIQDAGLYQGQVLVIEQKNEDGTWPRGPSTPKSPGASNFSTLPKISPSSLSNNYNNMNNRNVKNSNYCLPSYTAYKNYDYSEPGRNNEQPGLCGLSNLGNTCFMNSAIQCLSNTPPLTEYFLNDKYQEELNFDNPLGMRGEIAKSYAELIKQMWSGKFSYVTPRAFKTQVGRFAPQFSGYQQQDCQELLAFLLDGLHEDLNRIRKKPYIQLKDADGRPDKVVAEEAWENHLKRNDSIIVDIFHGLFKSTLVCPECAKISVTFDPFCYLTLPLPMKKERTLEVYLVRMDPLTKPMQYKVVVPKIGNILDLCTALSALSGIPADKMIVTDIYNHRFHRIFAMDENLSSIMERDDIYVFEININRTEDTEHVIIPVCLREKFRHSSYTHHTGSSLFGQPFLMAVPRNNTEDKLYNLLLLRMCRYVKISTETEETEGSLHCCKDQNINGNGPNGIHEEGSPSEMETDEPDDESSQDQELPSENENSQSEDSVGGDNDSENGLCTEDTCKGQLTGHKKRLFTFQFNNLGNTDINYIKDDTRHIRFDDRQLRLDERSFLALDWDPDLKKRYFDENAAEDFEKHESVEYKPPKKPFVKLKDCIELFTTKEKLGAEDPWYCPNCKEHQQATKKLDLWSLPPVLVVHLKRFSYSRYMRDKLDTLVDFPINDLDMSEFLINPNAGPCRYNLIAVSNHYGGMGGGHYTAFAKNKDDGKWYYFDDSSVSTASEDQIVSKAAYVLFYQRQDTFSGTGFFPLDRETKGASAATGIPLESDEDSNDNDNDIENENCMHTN
Procedure, shortened: as §1

USP16 = USP16 (UniProt Q9Y5T5)
USP16, sequence (Q9Y5T5 whole entry, looked up): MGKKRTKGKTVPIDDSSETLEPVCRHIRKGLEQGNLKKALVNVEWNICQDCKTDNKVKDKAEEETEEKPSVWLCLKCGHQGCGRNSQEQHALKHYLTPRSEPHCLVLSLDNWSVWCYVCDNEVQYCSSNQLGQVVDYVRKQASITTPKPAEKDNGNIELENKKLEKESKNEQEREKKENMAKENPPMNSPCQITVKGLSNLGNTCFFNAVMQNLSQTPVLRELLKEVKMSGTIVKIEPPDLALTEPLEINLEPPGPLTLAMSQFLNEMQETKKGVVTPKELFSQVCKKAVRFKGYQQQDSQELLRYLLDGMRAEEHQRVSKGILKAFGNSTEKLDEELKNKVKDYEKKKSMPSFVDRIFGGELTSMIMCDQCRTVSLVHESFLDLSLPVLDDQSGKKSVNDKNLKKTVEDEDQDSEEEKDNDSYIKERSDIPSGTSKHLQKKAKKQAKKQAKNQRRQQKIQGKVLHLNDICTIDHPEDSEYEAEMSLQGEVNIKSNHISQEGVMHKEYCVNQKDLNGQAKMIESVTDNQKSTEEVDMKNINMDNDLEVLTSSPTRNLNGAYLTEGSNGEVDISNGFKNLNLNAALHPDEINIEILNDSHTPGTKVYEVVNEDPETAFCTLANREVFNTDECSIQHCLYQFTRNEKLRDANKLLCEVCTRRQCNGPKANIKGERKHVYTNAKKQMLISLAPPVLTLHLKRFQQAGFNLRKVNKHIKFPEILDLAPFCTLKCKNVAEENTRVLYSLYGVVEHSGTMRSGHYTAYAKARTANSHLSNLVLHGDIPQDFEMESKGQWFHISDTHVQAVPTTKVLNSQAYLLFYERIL
Procedure, shortened: as §1

Measured: log2 ratio of Biotin-Ahx-Ub-VS probe labelling

CCN1C(=O)C2CN(C(=O)CCl)CCN2C1=O (stereo not given)
inactive: OTUD6B -0.0446 | OTUD7B -0.649 | PRPF8 0.0726 | PSMD7 0.0575 | UCHL3 0.629 | UCHL5 -0.0935 | USP10 -0.0852 | USP15 -0.265 | USP16 -0.656
active: UCHL1 -1.56
